ADAM17 inh: ADAM17 inhibitors, primary screen, biochemical, QFRET. Disintegrin and metalloproteinase domain-containing protein 17 (Homo sapiens), P78536. recombinant ADAM17, EDANS/DABCYL FRET peptide cleavage. inhibition, % at 6.95 µM. 370,000 compounds, 0.83% hits;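 active = inhibition above the mean of compounds lying between control limits plus 3 SD, set per campaign, cut at about 8.5% in these data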
KLK7 zymogen act: proKLK7 zymogen activators, primary screen, biochemical, fluorescence intensity | 370,000 compounds, 0.9% hits | AID 652039, 2013 | purified proKLK7, EDANS-DABCYL substrate fluorescence; 100% is mature enzyme control, 0% vehicle | activation, % at 7 µM;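 active = activation above the mean of all tested compounds plus 3 SD, computed per campaign excluding outliers beyond control limits, cut at about 13% in these data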
HGIII-sPLA2 inh: human group III sPLA2 inhibitors, primary screen, biochemical, QFRET, BODIPY PC-A2 liposome substrate; Group 3 secretory phospholipase A2 (Homo sapiens), Q9NZ20; QFRET BODIPY PC-A2 liposome hydrolysis, fluorescence; inhibition, % at 12.2 µM; 370,000 compounds, 0.56% hits;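 active = inhibition above mean plus 3 SD of compounds lying within the high and low control bounds, cut at about 19% in these data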
PLCg1 inh: PLC-gamma1 enzyme inhibitors, primary screen, biochemical, fluorescence, purified enzyme. 1-phosphatidylinositol 4,5-bisphosphate phosphodiesterase gamma-1 (Homo sapiens), P19174. fluorogenic substrate. inhibition, % at 12.2 µM. 370,000 compounds, 0.84% hits; in the data active = inhibition above about 9.5%
ADAM10 inh: human ADAM10 inhibitors, primary screen, biochemical, QFRET, HTS; recombinant ADAM10, EDANS/DABCYL FRET peptide cleavage, 3 h; inhibition, % at 7 µM; 370,000 compounds, 0.62% hits;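 active = inhibition above a per-campaign cutoff equal to the mean of compounds falling between control-based bounds plus 3 SD, cut at about 20% in these data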
Target sequence (O14672 214-748 limits assumed): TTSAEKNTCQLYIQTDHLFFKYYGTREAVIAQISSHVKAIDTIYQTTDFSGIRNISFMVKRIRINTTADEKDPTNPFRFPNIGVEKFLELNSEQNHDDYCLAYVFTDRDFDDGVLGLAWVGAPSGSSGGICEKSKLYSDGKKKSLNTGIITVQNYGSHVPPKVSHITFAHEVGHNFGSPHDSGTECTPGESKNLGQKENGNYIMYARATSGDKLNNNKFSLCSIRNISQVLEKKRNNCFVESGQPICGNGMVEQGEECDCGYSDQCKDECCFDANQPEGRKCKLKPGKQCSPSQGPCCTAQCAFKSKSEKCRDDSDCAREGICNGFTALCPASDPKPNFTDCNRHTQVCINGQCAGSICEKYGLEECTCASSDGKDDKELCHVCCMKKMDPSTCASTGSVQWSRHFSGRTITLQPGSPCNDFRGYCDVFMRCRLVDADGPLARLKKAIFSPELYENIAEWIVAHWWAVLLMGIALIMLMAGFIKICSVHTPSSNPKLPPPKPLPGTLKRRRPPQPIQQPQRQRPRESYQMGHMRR
PLC-beta3 inh: human PLC-beta3 inhibitors, primary screen, biochemical, fluorescence | 1-phosphatidylinositol 4,5-bisphosphate phosphodiesterase beta-3 (Homo sapiens), Q01970 | Purified PLC-beta3, fluorogenic substrate | inhibition, % at 12.2 µM | 370,000 compounds, 0.18% hits | AID 720704, 2013; in the data active = inhibition above about 11%
hGIII sPLA2 conf: human group III sPLA2 inhibitors, confirmation, biochemical, QFRET, triplicate | recombinant hGIII-sPLA2, BODIPY PC-A2 QFRET fluorescence | 2,000 compounds, 34% hits | inhibition, % at 12.2 µM | shares compounds with HGIII-sPLA2 inh;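 active = mean inhibition across triplicates above the hit cutoff set in the earlier primary screen, cut at about 19% in these data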
535nm interf: 535nm fluorescence optical interference, confirmation, artefact control for HGIII-sPLA2 inhibitor project, biochemical, QFRET; shares compounds with HGIII-sPLA2 inh; BODIPY FL product fluorescence interference; inhibition, % at 12.2 µM; 2,000 compounds, 8.5% hits; AID 743282, 2014;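 active = average inhibition above the solvent-only control mean plus 3 SD, cut at about 6% in these data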
535nm interf DR: 535nm fluorescence optical interference, dose response, artefact control for HGIII-sPLA2 inhibitor project, biochemical, QFRET; shares compounds with HGIII-sPLA2 inh; BODIPY FL product fluorescence interference, cell-free; IC50, µM; 240 tested, under 10 active;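 active = IC50 at or below 10 µM; inactive = IC50 above 10 µM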
Numbers stand for hits; n = inactive; x = no result given. Most compounds without a hit are left out; they make up all but 3.4% or so of the library.

SMILES | ADAM17 inh | KLK7 zymogen act | HGIII-sPLA2 inh | PLCg1 inh | ADAM10 inh | PLC-beta3 inh | hGIII sPLA2 conf | 535nm interf | others
C/C(=N\NC(=S)NCc1ccccc1)c1ccc2ccccc2c1 | n | n | 19.3 | n | n | n | n | n
CCCNC(=S)N1CCC(C(=O)c2ccc(OC)cc2)CC1 | n | n | 21.3 | n | n | n | n | n
C/C(=N\NC(=O)CNC(=O)c1cccs1)c1ccc(Cl)c(Cl)c1 | n | n | n | n | n | n | x | x
Cc1ccc(S(=O)(=O)NCC(=O)OCC(=O)Nc2ccc(C)c(S(=O)(=O)N3CCOCC3)c2)cc1 | n | n | n | n | n | n | x | x
COc1cccc(-c2nc(-c3ccccc3)c3ccc(Cl)cc3n2)c1 | n | n | 20.4 | n | n | n | n | n
Oc1ccccc1/C=N/Nc1ncc(Br)cn1 | n | n | 28.8 | n | n | n | n | 31.6
Cc1ccc([N+](=O)[O-])c(-c2n[nH]c(=S)n2-c2cccc(Cl)c2)c1 | n | n | 31 | n | n | n | 22 | 6.6
CCN(CC)c1ccc(NC(=O)c2ccc3c(c2)OCO3)cc1 | n | n | 19.6 | n | n | n | n | n
Cc1cc(=O)c(C(=O)O)nn1-c1ccc(Cl)cc1 | n | n | n | n | n | n | x | x
O=C(CN1C(=O)S/C(=C/c2ccc(N3CCOCC3)cc2)C1=O)N1CCOCC1 | n | n | 22 | n | n | n | n | n
Cc1ccccc1CNC(=O)CN1CCCc2ccccc21 | n | n | n | n | n | n | x | x
Cc1ccc(-n2c(=S)[nH]c3c(oc4ccccc43)c2=O)cc1 | n | n | 25.3 | n | n | n | n | n
Fc1ccc(CSc2ccc(-c3ccc4c(c3)OCO4)nn2)cc1 | n | n | n | n | n | n | x | x
Fc1ccc(-c2nc(-c3cccs3)no2)cc1 | n | n | n | n | n | n | x | x
CNC(=S)NNC(=O)Cc1ccc(OC)cc1 | n | n | n | n | n | n | x | x
OC(CNc1nc(C(F)(F)F)nc2ccccc12)c1ccccc1 (centres undefined) | n | n | n | n | n | n | x | x
C/C(CC(C)(C)C1CCCCC1)=N\NC(N)=S | n | n | 20.2 | n | n | n | 19.4 | n
Cc1nn(CC(=O)Nc2ccc(Cl)cn2)c(C)c1Br | n | n | 19.7 | n | n | n | n | n
C[C@@H]1ON(C)[C@H]2C[C@H]3c4[nH]c5cccc(-c6ccccc6)c5c4CCN3C[C@@H]12 | n | n | n | n | n | n | x | x
Cc1ccccc1-n1c(-c2ccoc2C)n[nH]c1=S | n | n | n | n | n | n | x | x
S=C(/N=c1/sccn1Cc1ccccc1)NC1CC1 | n | n | 20 | n | n | n | n | n
O=C1c2ccccc2C(=O)c2c1ccc(O)c2O | n | n | 21.4 | n | n | n | n | n
O=C(O)C(=Cc1ccc([N+](=O)[O-])cc1)c1ccccc1 | n | n | n | n | n | n | x | x
CCCCCCCCN1C(=O)[C@@H](CC(=O)NCCCN2CCCC2=O)C[C@@]2(C(=O)OC)C1=C[C@H](C(C)C)O[C@@H]2C1CC1 | n | n | n | n | n | n | x | x
CCOc1ccc2c(c1)-c1c(ssc1=S)C(C)(C)N2C(=O)CSC1=NCCS1 | n | n | 36.3 | n | n | n | 20.2 | n
SMILES | ADAM17 inh | KLK7 zymogen act | HGIII-sPLA2 inh | PLCg1 inh | ADAM10 inh | PLC-beta3 inh | hGIII sPLA2 conf | 535nm interf | others
CCN(CC(=O)Nc1ccccc1OC)C(=O)c1ccc2[nH]c3c(c2c1)CC(C)CC3 (centres undefined) | n | n | n | n | n | n | x | x
C/C(=N\N=C\c1cccc(F)c1)c1nnn(-c2nonc2N)c1C | n | n | 20 | n | n | n | n | n
Cc1ccccc1N1CCN(C(=S)c2ccccc2)CC1 | n | n | 21.1 | n | n | n | n | n
COc1ccc(S(=O)(=O)N2CCOC2CNC(=O)C(=O)NCCc2ccccc2)cc1 (centres undefined) | n | n | n | n | n | n | x | x
c1ccc(CCc2ccncc2)cc1 | n | n | n | n | n | n | x | x
Cc1nonc1CN(C)C(=O)CC1C(=O)NCCN1Cc1ccc(F)c(F)c1 (centres undefined) | n | n | n | n | n | n | x | x
CC(CSc1nnnn1-c1ccccc1)Cn1c(N2CCCC2)nc2c1c(=O)[nH]c(=O)n2C (centres undefined) | n | n | 21 | n | n | n | n | n
Cc1ccc(S(=O)(=O)NCC(C)n2cncn2)cc1C (centres undefined) | n | n | 19.9 | n | n | n | n | n
Cc1ccc(OC(=O)c2sc(Cl)nc2C)cc1C | n | n | 21.5 | n | n | n | n | n
CCc1ccc2cccc3c2c1N=CN3C | n | n | 22.3 | n | n | n | 21.6 | n
COc1ccc2ccccc2c1/C=N/NC(=S)Nc1cc(S(=O)(=O)N2CCOCC2)ccc1N1CCOCC1 | n | n | n | n | n | n | x | x
CCOC(=O)[C@H]1[C@H]2COc3cc(OC)ccc3[C@@H]2N2C(=O)c3cc(OC)ccc3NC(=O)[C@@]12C | n | n | 25.6 | n | n | n | n | n
COc1ccccc1NC(=O)Nc1nc(CC(=O)Nc2ccc(OC)c(OC)c2)cs1 | n | n | n | n | n | n | x | x
Cn1c(N)c(C(=O)COC(=O)C2=NNC(=O)CC2)c(=O)n(C)c1=O | n | n | n | n | n | n | x | x
CCC(C)NC(=O)CCSc1ccc(C)cc1 (centres undefined) | n | n | 19 | n | n | n | n | n
COC(=O)c1ccc(Nc2nnc(-c3ccc(C)c(S(=O)(=O)NCC4CCCO4)c3)c3ccccc23)cc1 (centres undefined) | n | n | n | n | n | n | x | x
CC1C(=O)N2CCCc3cc(NC(=O)c4ccccc4F)cc1c32 (centres undefined) | n | n | n | n | n | n | x | x
C=CCn1c(CSc2ccc(C)cc2)n[nH]c1=S | n | n | 22 | n | n | n | 25 | n
O=C(COc1cccc2ccccc12)Nc1ccc(Cl)cc1C(=O)O | n | n | n | n | n | n | x | x
